Inconclusive results are not listed. Calls of active or inactive are those of the source. Rule for the calls: active = hit-call score of the fitted dose curve at least 0.9, where 1 is the maximum; inconclusive = response in the unintended direction; inactive = score below 0.9.
These compounds were tested against rat Vasoactive Intestinal Peptide Receptor (VIP), Non-selective Binding, Vipr1 (gene 24875) (UniProt P30083) (assay: NVS_GPCR_rVIP_NonSelective: NovaScreen (NVS) G Protein-Coupled Receptor Assay for rat Vasoactive Intestinal Peptide Receptor (VIP), Non-selective Binding).
Chain of rat Vasoactive Intestinal Peptide Receptor (VIP), Non-selective Binding, Vipr1 (gene 24875) (P30083 whole entry, looked up): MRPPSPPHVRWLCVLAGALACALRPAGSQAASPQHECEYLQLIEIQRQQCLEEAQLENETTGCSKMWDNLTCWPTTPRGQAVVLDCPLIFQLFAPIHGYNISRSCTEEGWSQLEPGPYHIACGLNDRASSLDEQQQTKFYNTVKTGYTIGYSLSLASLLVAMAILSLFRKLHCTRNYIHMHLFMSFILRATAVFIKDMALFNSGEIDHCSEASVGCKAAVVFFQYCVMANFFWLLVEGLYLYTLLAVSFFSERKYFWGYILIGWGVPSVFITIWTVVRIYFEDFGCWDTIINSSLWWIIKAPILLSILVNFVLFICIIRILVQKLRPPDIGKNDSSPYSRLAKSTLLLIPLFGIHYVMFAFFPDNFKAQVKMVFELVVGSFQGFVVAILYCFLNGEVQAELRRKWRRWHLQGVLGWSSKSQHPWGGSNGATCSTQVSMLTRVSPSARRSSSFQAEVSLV
Protocol: NVS_GPCR_rVIP_NonSelective is a biochemical, single-readout assay that uses extracted gene-proteins from Rat forebrain membranes in a tissue-based cell-free assay. Measurements were taken 1 hour after chemical dosing in a 96-well plate.NVS_GPCR_rVIP_NonSelective is one of one assay component(s) measured or calculated from the NVS_GPCR_rVIP_NonSelective assay. It is designed to make measurements of radioligand binding, a form of binding reporter, as detected with scintillation counting signals by Filter-based radiodetection technology.Data from the assay component NVS_GPCR_rVIP_NonSelective was analyzed into 1 assay endpoint. This assay endpoint, NVS_GPCR_rVIP_NonSelective, was analyzed in the positive analysis fitting direction relative to DMSO as the negative control and baseline of activity. Using a type of binding reporter, loss-of-signal activity can be used to understand changes in the binding as they relate to the gene Vipr1. Furthermore, this assay endpoint can be referred to as a primary readout, because the performed assay has only produced 1 assay endpoint. To generalize the intended target to other relatable targets, this assay endpoint is annotated to the gpcr intended target family, where the subfamily is secretin receptor.
Binding assays used specific radioligands (tritiated, iodinated) with non-radioactive competitive displacement ligands in agonist or antagonist protocols (as indicated) and various reference compounds and inhibitors to titrate specific binding to receptors and transporters. Most enzyme assays (CYPs, kinases, phosphatases, proteases, HDACs) used recombinant protein and specific substrates (fluorescence mostly, some colorimetric and radioactive) and inhibitors, followed by a biochemical separation of substrate and product. All assays for the biochemical HTS were initially run in duplicate at a single concentration (10 uM for CYP450 assays and 25 uM for all others). Assay-chemical combinations meeting a pre-defined threshold (e.g., 30% inhibition and other criteria defined below) were then run in singleton concentration-response format with maximum concentration of 20 uM for CYPs and 50 uM for all others. Each assay was run with positive and negative controls, and concurrent controls on every plate. The follow-up (secondary) screen tested active chemical-pairs in concentration series, as well as a few additional assays not tested in the primary screen, some selected negative inactives, and several cases re-run in the concentration series for confirmatory purposes.
With `COP(=S)(OC)Oc1nc(Cl)c(Cl)cc1Cl` the outcome was “inactive”.
In the case of `CC[C@H](C)[C@H]1O[C@]2(C=C[C@@H]1C)C[C@@H]1C[C@@H](C/C=C(\C)[C@@H](O[C@H]3C[C@H](OC)[C@@H](O[C@H]4C[C@H](OC)[C@@H](NC)[C@H](C)O4)[C@H](C)O3)[C@@H](C)/C=C/C=C3\CO[C@@H]4[C@H](O)C(C)=C[C@@H](C(=O)O1)[C@]34O)O2`, the outcome is reported as “inactive”.
For `CC(C)N1C(=O)N(c2ccccc2)CSC1=NC(C)(C)C`, the outcome was “inactive”.
With `Oc1ccccc1-c1ccccc1` the outcome was “inactive”.
In the case of `CCOP(=O)(OCC)Oc1nc(Cl)c(Cl)cc1Cl`, the outcome is reported as “inactive”.
`CCC[CH2][Sn]([Cl])([CH2]CCC)[CH2]CCC` was tested, and the AC50 was 7.97 µM (active).
In the case of `Nc1c(Cl)c(F)nc(OCC(=O)O)c1Cl`, the outcome is reported as “inactive”.
With `C=C(C)C(=O)[O][Sn]([CH2]CCC)([CH2]CCC)[CH2]CCC` the AC50 was 14.9 µM (active).
With `Cc1ccc(-c2c(Cl)nc(C#N)n2S(=O)(=O)N(C)C)cc1` the outcome was “inactive”.
In the case of `CC(=O)[O][Hg][c]1ccccc1`, the outcome is reported as “inactive”.
